Results: PubChem BioAssay (NCI)
About 83,000 compounds went through this panel and 20% of them were active in at least one assay; those are over-represented in the sample as a whole.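 The endpoint reported here, percent growth, reads 100 for growth as untreated, 0 for no net growth and -100 for all cells dead.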 Values without a mark were called inactive. Calls of active or inactive are those of the source. Rule for the calls: active = growth percent below 10; inactive = the rest.

test system: NCI-H522 lung; assay: NCI-60 one-dose screen, 48 h (100 = growth as untreated, 0 = no growth, -100 = all killed); details: 10 µM unless noted

| Structure (SMILES) | growth |
| --- | --- |
| CN1CCN(CCOc2ccc(-c3cnc4c(-c5cccc(F)c5)cnn4c3)cc2)CC1 | 82% |
| Cc1cc(N(CCNc2ccnc3cc(Cl)ccc23)Cc2ccco2)nc(Cl)n1 | -8.16% (active) |
| COc1ccc(CCN2C(=O)C(C)(C)SC2=S)cc1OC | 93.8% |
| Cc1cc2nc3c4cc(O)ccc4n(CCN(C)C)c3nc2cc1C | -13.5% (active) |
| CCCCC(=O)OC1CCCCC1C (stereo not drawn) | 83% |
| COc1ccc2c(c1)c(-c1nc(-c3c[nH]c4ncccc34)cs1)cn2CCCN1CCCCC1 | 67.6% |
| CC(=O)c1c(C)[nH]c(-c2nc3ccc(N4CCN(C)CC4)cc3[nH]2)c1-c1ccc(OCC2CCOCC2)cc1 | 37.6% |
| Cc1nc([P+](c2ccccc2)(c2ccccc2)c2ccccc2)c(Sc2sc(-c3ccccc3)nc2[P+](c2ccccc2)(c2ccccc2)c2ccccc2)o1 | 3.53% (active) |
| NNC(=O)c1nc2ccccc2[nH]1 | 96.8% |
| O=P(O)(c1ccccc1)c1ccccc1I | 80.7% |
| COc1ccc(OC)c(-c2c(C#N)c(-c3ccco3)nc3c2c(-c2ccccc2)nn3-c2ccccc2)c1 | 81.9% |
| CNC(=O)c1cc(Oc2ccc3nc(NC(=O)Nc4ccc(Cl)cc4)sc3c2)ccn1 | 78% |
| Clc1cc(Cl)cc(Nc2ccc3c(OCCCN4CCOCC4)cccc3n2)c1 | 5.16% (active) |
| N#CC1=C(N)Oc2c(c(N)nn2-c2ccccc2)C1c1ccc(Cl)cc1Cl (stereo not drawn) | 90.5% |
| CC(C)(C)c1ccc(OCCCCCCCN2CCNCC2)cc1 | 72.9% |
| Cc1cc(Cl)nc(N(CCCNc2ccnc3cc(Cl)ccc23)Cc2ccco2)n1 | 13.8% |
| CC1(C)NCCC[C@]2(C)[C@H]3CC[C@@H]4[C@H]5[C@H](C(=O)/C=C/c6ccccn6)CC[C@]5(CO)CC[C@@]4(C)[C@]3(C)CC[C@@H]12 | 54.4% |
| NCCNc1nc(-c2ccccc2)nc2nc(-c3ccccc3)oc12 | 105% |
| COc1cnc2c(c1)C(=O)c1c-2n(CCCNC(C)C)c(=O)c2cc([N+](=O)[O-])ccc12 | -56.6% (active) |
| COc1cnc2c(c1)C(=O)c1c-2n(CCCNC2=NCCS2)c(=O)c2cc([N+](=O)[O-])ccc12 | 22.8% |
| CCC(c1ccc(OC)cc1)C(CC)c1ccc(O)c(CN2CCCCC2)c1 (stereo not drawn) | 72.3% |
| COc1cc2nc(Cl)nc(Nc3cccc(C(=O)/C=C/c4ccccc4)c3)c2cc1OC | 56.9% |
| CC1(C)C(=O)/C(=C\c2ccco2)C[C@]2(C)[C@H]3CC[C@@H]4[C@@H](C(=O)/C=C/c5ccco5)CC[C@@]4(C)[C@]3(C)CC[C@@H]12 | 92.4% |
| CCCC1CCCCN1C(=O)OCC(C)C (stereo not drawn) | 99.4% |
| Cc1ccc(-c2nn(Cc3cn(-c4cc(C)nc5ccccc45)nn3)c3ncnc(N)c23)cc1 | 55.5% |

test system: A549/ATCC NSCLC; assay: as above; details: 10 µM unless noted

| Structure (SMILES) | growth |
| --- | --- |
| O=C(/C=C/c1ccc2ccccc2c1)Nc1ncc(Cc2ccccc2)s1 | 21.6% |
| O=C1c2cc3c(cc2-c2c1c1ccc(F)cc1c(=O)n2CCCN1CCOCC1)OCO3 | 33.8% |
| C=C1CC[C@@H](C(=O)OC)Cc2nc(C)ccc21 | 98.5% |
| CCN1CCN(C(=O)[C@]23CCC(C)(C)C[C@@H]2C2=CC[C@@H]4[C@@]5(C)C/C(=C/c6cccnc6)C(=O)C(C)(C)[C@@H]5CC[C@@]4(C)[C@]2(C)CC3)CC1 | 13.5% |
| Nc1c(C(=O)Nc2cccc3ccccc23)sc2nc3c(cc12)CCCC3 | 17.8% |
| CC(C)(C)c1cc(-n2c(-c3ccc(Cl)cc3)nc3cc(C(=O)Nc4ccc(Cl)cc4)ccc32)n[nH]1 | 51.1% |
| Fc1ccc(Nc2nnc(-c3ccc(Cl)cc3)o2)cc1 | 81.3% |
| O=C1/C(=C\c2ccc(Br)o2)SC(=S)N1CCc1ccc(O)cc1 | 100% |
| CC(=O)c1c(C)[nH]c(-c2nc3ccc(N4CCN(C)CC4)cc3[nH]2)c1-c1ccc2c(c1)OCCO2 | 44% |
| COc1ccc2[nH]c(-c3ccc(Cl)cc3)cc(=O)c2c1 | 96.3% |
| CCC1C(=O)COC1=O (stereo not drawn) | 64.1% |
| COc1ccc(O)c(-c2cc(-c3ccc(Cl)cc3)c(C#N)c(=O)[nH]2)c1 | 86.7% |
| C=C(C)[C@@H]1CC[C@]2(C)[C@H](CC[C@@H]3[C@H]4[C@H]5OC[C@@]4(CCC5(C)C)CC[C@]32C)[C@@]1(C)CCCN | 55.1% |
| CN1CCN(CCOc2ccc(-c3cnc4c(-c5cccc(F)c5)cnn4c3)cc2)CC1 | 49.4% |
| Cc1cc(N(CCNc2ccnc3cc(Cl)ccc23)Cc2ccco2)nc(Cl)n1 | -55.8% (active) |
| COc1ccc(CCN2C(=O)C(C)(C)SC2=S)cc1OC | 101% |
| Cc1cc2nc3c4cc(O)ccc4n(CCN(C)C)c3nc2cc1C | -32.7% (active) |
| CCCCC(=O)OC1CCCCC1C (stereo not drawn) | 72.3% |
| COc1ccc2c(c1)c(-c1nc(-c3c[nH]c4ncccc34)cs1)cn2CCCN1CCCCC1 | 41.3% |

| Structure (SMILES) | growth |
| --- | --- |
| CC(=O)c1c(C)[nH]c(-c2nc3ccc(N4CCN(C)CC4)cc3[nH]2)c1-c1ccc(OCC2CCOCC2)cc1 | 33.2% |
| Cc1nc([P+](c2ccccc2)(c2ccccc2)c2ccccc2)c(Sc2sc(-c3ccccc3)nc2[P+](c2ccccc2)(c2ccccc2)c2ccccc2)o1 | 11.5% |
| NNC(=O)c1nc2ccccc2[nH]1 | 61.3% |
| O=P(O)(c1ccccc1)c1ccccc1I | 71.2% |
| COc1ccc(OC)c(-c2c(C#N)c(-c3ccco3)nc3c2c(-c2ccccc2)nn3-c2ccccc2)c1 | 94.9% |
| CNC(=O)c1cc(Oc2ccc3nc(NC(=O)Nc4ccc(Cl)cc4)sc3c2)ccn1 | 44.1% |
| Clc1cc(Cl)cc(Nc2ccc3c(OCCCN4CCOCC4)cccc3n2)c1 | 25.6% |
| N#CC1=C(N)Oc2c(c(N)nn2-c2ccccc2)C1c1ccc(Cl)cc1Cl (stereo not drawn) | 108% |
| CC(C)(C)c1ccc(OCCCCCCCN2CCNCC2)cc1 | 44.9% |
| Cc1cc(Cl)nc(N(CCCNc2ccnc3cc(Cl)ccc23)Cc2ccco2)n1 | 29.2% |
| CC1(C)NCCC[C@]2(C)[C@H]3CC[C@@H]4[C@H]5[C@H](C(=O)/C=C/c6ccccn6)CC[C@]5(CO)CC[C@@]4(C)[C@]3(C)CC[C@@H]12 | 36.9% |
| NCCNc1nc(-c2ccccc2)nc2nc(-c3ccccc3)oc12 | 93.6% |
| COc1cnc2c(c1)C(=O)c1c-2n(CCCNC(C)C)c(=O)c2cc([N+](=O)[O-])ccc12 | -65.5% (active) |
| COc1cnc2c(c1)C(=O)c1c-2n(CCCNC2=NCCS2)c(=O)c2cc([N+](=O)[O-])ccc12 | -77.2% (active) |
| CCC(c1ccc(OC)cc1)C(CC)c1ccc(O)c(CN2CCCCC2)c1 (stereo not drawn) | 84% |
| COc1cc2nc(Cl)nc(Nc3cccc(C(=O)/C=C/c4ccccc4)c3)c2cc1OC | 74.5% |
| CC1(C)C(=O)/C(=C\c2ccco2)C[C@]2(C)[C@H]3CC[C@@H]4[C@@H](C(=O)/C=C/c5ccco5)CC[C@@]4(C)[C@]3(C)CC[C@@H]12 | 96.9% |
| CCCC1CCCCN1C(=O)OCC(C)C (stereo not drawn) | 104% |
| Cc1ccc(-c2nn(Cc3cn(-c4cc(C)nc5ccccc45)nn3)c3ncnc(N)c23)cc1 | 44.1% |
